Assay outcomes: PubChem BioAssay, National Center for Advancing Translational Sciences (NCATS)
HT1080 IDH1KD tx: qHTS for induction of synthetic lethality in tumor cells producing 2HG: qHTS for the HT-1080-IDH1KD cell line. HT-1080 IDH1 knockdown viability, ATP luminescence, 48 h. Potency, µM (titrated, usually from 46.1 µM), for inactives: top-dose activity, negative = toxicity, hits mostly cytotoxic. 2% of 360,000 active;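 note: 0% = DMSO wells and -100% = cell-free medium wells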
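% activity derives from luminescence (CellTiter-Glo), normalised to DMSO and no-cell wells. HT-1080-IDH1KD cells, 750/well, had 48 h compound exposure at 37 °C.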
KB-3-1 cytotox: qHTS assay for MDR1-selective chemotherapeutics: Primary screen using the parental adenocarcinoma cell KB-3-1; KB-3-1 viability, CellTiter-Glo ATP luminescence, 72 h; Potency, µM (highest dose often 46.1 µM), most hits filed as cytotoxic; 1.4% of 400,000 active; AID 1347075, 2019; note: % is set by controls: 0 for no effect and ±100 for the full control effect; nearly all actives have a fitted effect of over 60% in size
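Screening of KB-3-1 cells (DMEM, 10% FBS, phenol-red free) ran from lowest to highest compound concentration; after 72 h at 37 °C viability was read luminescently and curves fitted.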
KB-V1 cytotox: qHTS assay for MDR1-selective chemotherapeutics: Primary screen using the drug-selected MDR subline cells KB-V1; KB-V1 MDR cells viability, CellTiter-Glo, 72 h; Potency, µM (doses to about 46.1 µM), usual class: cytotoxic; 3.4% of 400,000 active; AID 1347076, 2019; note: % is set by controls: 0 for no effect and ±100 for the full control effect; nearly all actives have a fitted effect of over 60% in size
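KB-V1, DMEM (no phenol red) + 10% FBS; cpd pin-transferred, titration series; 72 h, 37 degrees C; CellTiter-Glo, luminescence. Data normalized, curve-fit.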
S2 tox: Viability Counterscreen for Primary qHTS for Inhibitors of ATXN expression; S2 cells (HEK-293 line with an ATXN2-luciferase reporter) viability, CellTiter-Fluor protease fluorescence, 24 h; Potency, µM (doses to about 56.7 µM), usual class: cytotoxic; 0.49% of 400,000 active; note: nearly all actives have a fitted effect of over 40% in size
HT1080-NT tox: qHTS for induction of synthetic lethality in tumor cells producing 2HG: qHTS for the HT-1080-NT fibrosarcoma cell line. HT-1080-NT fibrosarcoma viability, CellTiter-Glo ATP luminescence, 48 h. Potency, µM (titrated, usually from 46.1 µM), without a hit: at the top dose activity, negative = less viability, actives largely listed as cytotoxic. 1.6% of 360,000 active;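 note: NT is the 2HG producing partner of a matched IDH1 knockdown line; 0% = DMSO-treated cells and -100% = media-only wells without cells; nearly all actives have a fitted effect of over 55% in size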
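HT-1080-NT fibrosarcoma cells (2HG-overproducing), 750 cells/well in RPMI with 5% FBS, dosed after 2 h and incubated 48 h at 37C. CellTiter-Glo luminescence normalized to DMSO and no-cell wells; concentration-response curves fitted and classed.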
ATXN2 expr inh: Primary qHTS for Inhibitors of ATXN expression; HEK-293 ATXN2-luciferase reporter, luminescence, 24 h; Potency, µM (top dose mostly 57 µM), inactives show at the top dose activity change, negative = inhibition, actives largely listed as inhibitors; 0.72% of 360,000 active; AID 1745845, 2022; note: % is set by controls: 0 for no effect and ±100 for the full control effect; nearly all actives have a fitted effect of over 55% in size
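qHTS (up to 57 uM final) was run with 24 h compound exposure of reporter cells at 37 °C. Each well was multiplexed: SteadyGlo luminescence measured ATXN2-luciferase expression after a fluorogenic Gly-Phe-AFC viability readout (25 uM final).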
An asterisk follows results filed as active; i = inactive; u = inconclusive; x = no result given; ! = not active in a repeat. Hits are enriched below; roughly 6.2% of the tested compounds scored in any of these assays. Calls come from the whole dose curve; as a rule, active = well fitted curve in the direction sought with a large enough effect; inconclusive = small, poorly fitted or top-dose-only effect, or another doubt; inactive = no such curve, though single readings can be large; an effect the other way counts as inactive or inconclusive. Potency is the fitted concentration of half-maximal effect.

SMILES	HT1080 IDH1KD tx	KB-3-1 cytotox	KB-V1 cytotox	S2 tox	HT1080-NT tox	ATXN2 expr inh
CCN(CCCNC(=O)C1CCC(=O)N1Cc1ccccc1Cl)c1cccc(C)c1 (centres undefined)	-3.3%	i	6.51µM*	i	-4.0%	-8.0%
COc1ccc(NC(C)C(=O)N/N=C/c2ccccc2OCc2cccc(Br)c2)cc1 (centres undefined)	-17.8%	23.1µM*	u	u	-26.5%	-5.6%
O=C(NC(c1ccccc1)c1ccc2ccccc2n1)C1CCN(Cc2ccc(Oc3ccccc3)cc2)CC1 (centres undefined)	13µM*	i	i	u	u	-25.8%
COc1ccc(/C=C2\SC(=O)N(CCNC(=O)C3=COCCO3)C2=O)cc1	7.31µM*	2.91µM*	2.59µM*	u	7.31µM*	23.4%
COc1ccc(-c2nc(CSCC(=O)NCc3ccccc3Cl)c(C)o2)cc1OC	x	i	i	x	x	x
Cc1ccc(CCNC(=O)CCCn2c(=O)c3ccccc3n(Cc3ccccc3C#N)c2=O)cc1	x	i	i	i	x	13.2%
CCOC(=O)C(C)Sc1ccc2nnc(-c3ccc(F)cc3)n2n1 (centres undefined)	9.3%	u	14.6µM*!	i	18.4%	-16.2%
O=C(Nc1cccc(Cl)c1N1CCCC1)c1ccc([N+](=O)[O-])o1	2.2%	u	u	i	-15.9%	-21.1%
O=C(CSc1nc2ccc(Cl)cc2[nH]1)c1ccc2c(c1)OCO2	8.4%	i	i	i	1.3%	18.6%
CCn1c2ccccc2c2cc(/C=N/NC(=O)c3ccccc3C)ccc21	20.6µM*	20.6µM*	5.17µM*	i	14.6µM*	u
Oc1ccc(C2CCN(c3ccnc4ccccc34)CC2)cc1O	x	x	x	x	x	18.5%
O=C(CSc1nnc(Cn2c(=O)sc3ccccc32)n1CCc1ccccc1)N1CCOCC1	-0.6%	i	18.4µM*	i	21.6%	2.7%
C[C@@H]1C[C@@H]2OC(=O)[C@]3(C)[C@H]2[C@@H](OC3(C)O)[C@]2(C)C(=O)C=C[C@H]12 (some centres undefined)	1.0%	u	i	i	-14.0%	-20.0%
CC1CCC(NS(=O)(=O)c2ccc(N3CCCC3=O)cc2)CC1 (centres undefined)	-2.8%	u	i	i	-5.5%	-16.1%
O=[N+]([O-])c1c(NCCCO)cc(N2CCCCCC2)c2nonc12	-2.5%	i	i	u	-12.0%	-27.2%
COc1cccc(CNC(=O)CN2C(=O)N(c3ccc(C)cc3C)S(=O)(=O)c3ccccc32)c1OC	x	i	i	i	x	-27.4%
NNC(=O)c1[nH]c2ccc([N+](=O)[O-])cc2c1-c1ccccc1	3.66µM*	u	i	i	u	x
Cc1ccc(CC(=O)Nc2ccccc2-c2ccccc2)cc1C	15.0%	i	20.6µM*	i	11.9%	3.9%
COc1cccc2c1C1COC3C4CC(C(=O)O)C(C(C2)N13)N4C (centres undefined)	7.31µM*	u	16.4µM*	u	5.8µM*	10.6µM*
CCn1c(C)nc2cc(-c3nc4n(n3)Cc3ccccc3-4)ccc21	1.84µM*	5.8µM*	u	i	2.06µM*	0.398µM*
CC1CC(C)CN(S(=O)(=O)c2ccc(C(=O)Nc3nnc(-c4cccs4)o3)cc2)C1 (centres undefined)	u	u	12.6µM*	u	14.1µM*	u
COc1cc2c(cc1OC)C(C)N(C(=O)CCNC(=O)c1ccccc1)CC2 (centres undefined)	11.3%	i	i	i	-2.4%	3.6%
O=C(NCCC1CCCCN1S(=O)(=O)c1ccc(F)cc1)C(=O)NCCN1CCOCC1 (centres undefined)	12.8%	i	i	u	10.0%	-4.2%
Cc1ccccc1OCC(=O)Nc1ccc(OCc2cc(=O)n3ccsc3n2)cc1	x	i	u	i	x	3.8%
c1cncc(OC2CCN(Cc3ccc4c(c3)CN(Cc3nc5ccccc5s3)CCO4)CC2)c1	x	x	x	i	x	x
SMILES	HT1080 IDH1KD tx	KB-3-1 cytotox	KB-V1 cytotox	S2 tox	HT1080-NT tox	ATXN2 expr inh
CCN(CC)CCn1nc(C)nc1-c1ccccc1O	4.1%	i	u	i	0.6%	1.1%
CC(O)CC(C(=O)NNc1ccccc1)C(=O)NNc1ccccc1 (centres undefined)	2.31µM*	u	i	i	1.3µM*	u
O=C(C[n+]1cnn(CC(=O)c2ccc(Cl)cc2Cl)c1)c1ccc([N+](=O)[O-])cc1	-14.1%	18.4µM*	i	i	-15.5%	-16.6%
COc1ccc(CN2C(=O)c3ccccc3C2C(=O)NC2CCCC2)c(OC)c1 (centres undefined)	-3.4%	i	3.66µM*	i	8.9%	-3.3%
Cc1ccc(-c2csc(NC(=O)c3ccc(-c4ccccc4)cc3)n2)o1	-21.8%	u	14.6µM*	u	-0.4%	-12.2%
CCN(CC)S(=O)(=O)c1cccc(NC(=O)c2cc(-c3cccs3)nn2-c2ccccc2)c1	-0.2%	i	3.66µM*	i	12.3%	-8.1%
C(=C\c1nc(N2CCCCCC2)c2ccccc2n1)/c1ccccc1	u	i	18.4µM*	u	u	u
CCOc1nc(SCCOc2ccc(Cl)cc2Cl)nc(N(C)C)n1	5.2%	i	20.6µM*	i	26.2%	-11.3%
CC[N+](CC)(CC)c1ccc(/C=C/c2ccc3ccccc3n2)cc1	x	1.84µM*	i	x	x	x
O=C(CCl)Nc1ccc(N=Nc2ccccc2)cc1	-3.2%	i	i	20µM*	u	x
Cc1ccc(C(=O)Nc2ccc(CC(=O)O)cc2)o1	0.3%	i	i	i	15.3%	-18.8%
O=C(c1cn(C2CCCN(Cc3cccc(Oc4ccccc4)c3)C2)nn1)N1CCCC1 (centres undefined)	x	x	x	i	x	x
Cc1nn(Cc2c(F)c(F)c(F)c(F)c2F)c(C)c1NC(=O)c1ccc(COc2ccccc2Cl)o1	-13.0%	i	2.59µM*	i	-1.5%	-30.1%
OCCCNc1ncnc2c1ncn2[C@H]1CN(Cc2ccco2)C[C@@H](CO)O1	25.9%	i	i	i	27.7%	18.1%
CSc1ncccc1C(=O)NCC1Cc2cc(-c3cnccn3)cc(Cl)c2O1 (centres undefined)	x	x	x	i	x	x
COc1cc(-c2noc(C)c2C#Cc2ccsc2)cc(OC)c1OC	0.517µM*	u	3.26µM*!	i	u	0.0%
CCOc1ccc(NC(=O)CSc2nnc(-c3ccccc3)n2N)cc1	-7.4%	i	i	i	-24.9%	-4.0%
